This passage reports growth results from PubChem BioAssay (NCI).

Compounds without any hit were thinned out: in the full panel of roughly 83,000, 20% have a hit.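 The endpoint reported here, percent growth, reads 100 for growth as untreated, 0 for no net growth and -100 for all cells dead.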 A number with no mark means an inactive call. Active and inactive are the calls of the source.

The assay relates to HL-60(TB) leukemia. Description: NCI-60 one-dose screen, 48 h (100 = growth as untreated, 0 = no growth, -100 = all killed). The conditions noted are these: 10 µM unless noted. As to the method:
Growth inhibition of the HL-60(TB) human tumor cell line is measured as a screen for anti-cancer activity. Cells are grown in 96 well plates and exposed to the test compound for 48 hours. Compounds are tested at a single concentration, which is 10^-5 M for most compounds. The reported endpoint is percent growth (GI% or GIPRCNT), where numbers from 0 - 100% represent growth inhibition, and numbers from -100% - 0 represent cell death. For example, a value of 40 represents 60% growth inhibition. A value of 0 means no net growth occurred over the course of the experiment. A value of -40 indicates 40% of cells at the beginning of the experiment died by the end of the experiment. A value of -100 means all cells are dead at the end of the experiment.
NCI-60 Human Tumor Cell Lines Screen was performed using the standard one-dose NCI protocol, which is described in more detail at https://dtp.cancer.gov/discovery_development/nci-60/default.htm.
Compounds with GIPRCNT values below 10 were considered active. Activity score was based on GIPRCNT using the following formula: […]
Score is 0 for GIPRCNT values of 100 or above, 50 for GIPRCNT values of 0, and 100 for GIPRCNT values of -100.
For `NC(N)=Nc1ccc(Nc2cccc(Nc3ccc(Cl)c(C(F)(F)F)c3)c2)cn1`, the growth is -40.5% (active).

Consider `Cc1cccc2c3c(sc12)C(c1ccc(F)cc1)C(C#N)=C(/N=C/c1ccc(Cl)cc1)O3` (stereo not given), for which the growth is 2.41% (active).

Regarding `COc1cc(-c2nnc(SCc3ccc(O)c4ncccc34)n2-c2ccccc2)cc(OC)c1OC`, the growth is -17.8% (active).

As to `CC(Nc1ncnc2ccc(-c3cnc(N)nc3)cc12)c1ccccc1` (stereo not given), the growth is 35.3%.

On to `Cc1cnc2nc(NN)[nH]n12`, for which the growth is 100%.

Consider `CC1(C)CC[C@]2(C(=O)O)CC[C@]3(C)C(=CCC4[C@@]5(C)C[C@@H](O)[C@@H]6OC(c7ccccc7O)OC[C@@]6(C)C5CC[C@]43C)C2C1` (stereo not given in full), for which the growth was 38%.

As to `CCOC(=O)C1=C(C)NC(C)=C(C(=O)OCc2ccccc2)C1c1cccc(C#N)c1` (stereo not given), the growth is 16.1%.

As for `N#Cc1c(-c2cccs2)cc(-c2cnccn2)nc1SCC(=O)N/N=C/c1ccc(Cl)cc1`, the growth was 110%.

Take `C#CCOc1ccc(C(Nc2ccc(Cl)cc2)c2nnnn2C2CCCCC2)cc1` (stereo not given): the growth is 83.8%.

For the compound `C#C[C@]1(O)CC[C@H]2[C@@H]3CC=C4c5sc(Nc6ccc(Cl)cn6)nc5CC[C@]4(C)[C@H]3CC[C@@]21C`, the growth was 6.4% (active).

On to `NC(=O)N1N=C(c2cc3ccccc3oc2=O)CC1c1cn(-c2ccccc2)nc1-c1ccc(Cl)cc1` (stereo not given), for which the growth was 47%.

On to `CCCCCCNC(=O)Oc1ccc(/C(=C(/C)c2ccc(Cl)cc2)c2ccc(OCCN3CCCCCC3)cc2)cc1`, for which the growth is 32.4%.

Regarding `C=CCN(C)S(=O)(=O)/N=C1\NC(=O)NC1=C(Cl)Cl`, the growth was -51.7% (active).

Regarding `Cn1c(SCC(=O)c2ccc(F)cc2)nc2ccccc2c1=O`, the growth is 97.9%.

Regarding `Cn1cc(-c2cc(N)n3nc(-c4cn(C)c5ccc(F)cc45)cc3n2)c2cc(F)ccc21`, the growth is -32.4% (active).

As to `CCN(CC)Cc1c(-c2cccc(OC(F)(F)F)c2)[nH]c2ccc(N3CCCC3)cc2c1=O`, the growth is 72.9%.

As for `CCOC(=O)Nc1ccc2c(ccn2C(=O)c2cccc(F)c2)c1`, the growth was 12.3%.

Take `C#Cc1cc(C(=O)Nc2ccc(CNCCN3CCOCC3)c(C(F)(F)F)c2)ccc1C`: the growth was 86%.

On to `CN(CCF)/N=N/c1nc[nH]c1C(N)=O`, for which the growth is 21.6%.

In the case of `COc1ccc(C(=O)/C=C/c2ccc(OCc3ccc(C)cc3)c(OC)c2)cc1OC`, the growth is 40.7%.

With `N/C(=N\C(N)=N\c1nc2ccccc2s1)c1ccncc1Cl`, the growth is 6.91% (active).

For `O=S(=O)(Oc1ccc(-c2nnc(Nc3ccccc3)s2)cc1)C(F)(F)C(F)(F)C(F)(F)C(F)(F)C(F)(F)C(F)(F)F`, the growth was 70.6%.

As to `CN1CCN(Cc2ccc(NC(=O)c3cncc(C#Cc4cnc5ccc(OCCCS(C)(=O)=O)nn45)c3)cc2C(F)(F)F)CC1`, the growth was -6.31% (active).

Turning to `c1ccc(-c2cn3c(-c4c[nH]c5ccccc45)csc3n2)cc1`, the growth is 56%.

Consider `N#Cc1c(-c2cccs2)c(C#N)c(=O)n(Cc2nc3ccccc3[nH]2)c1N`, for which the growth is 108%.

With `O=C1[C@H]2Cc3c([nH]c4ccccc34)[C@@H](c3ccc(Cl)cc3)N2C(=O)CN1C1CCN(Cc2ccccc2)CC1`, the growth was 12.9%.

Consider `O=C(CCCCCCNC(=O)C(O)(O)C(F)(F)F)Nc1ccc(Cl)cc1`, for which the growth is 9.84% (active).

On to `COc1c([C@@H](CC(C)C)OC(C)=O)ccc2c1C(=O)OCc1cc(C)cc(O)c1O2`, for which the growth is 63.7%.

For the compound `CN1CCN(c2ccc(Nc3nc(NCCNS(=O)(=O)c4ccc(Cl)cc4)c4sccc4n3)cc2)CC1`, the growth is 80.1%.

For the compound `COc1cc(OC)c(S(N)(=O)=O)cc1C(=O)/C=C/c1ccccc1`, the growth is 5.25% (active).

On to `Cc1cc(C(NC(=O)CCCCCNc2cccc3c2C(=O)N(C2CCC(=O)NC2=O)C3=O)c2cccnc2)c(O)c2ncccc12` (stereo not given), for which the growth is -31% (active).

Regarding `N#C/C(=C\c1ccc(-c2ccc(Cl)cc2)o1)C(=O)Nc1ncc(Cc2ccc(Br)cc2)s1`, the growth was 50%.

As for `CCCc1[nH]c(-c2cc(N)ccc2Cl)c2c1C(=O)CCCC2`, the growth was 92.4%.

Regarding `C=C(C)[C@@H]1CC[C@]2(COCCCNCCCN)CC[C@]3(C)[C@H](CC[C@@H]4[C@@]5(C)CC[C@H](O)C(C)(C)[C@@H]5CC[C@]43C)[C@@H]12`, the growth was -28.1% (active).

As to `C#CCOc1ccc(/C=N/Nc2nc(-c3ccc(OC)cc3)cs2)cc1`, the growth was 60%.

On to `O=C(CSc1nc2sc3c(c2c(=O)n1-c1ccc(Cl)cc1)CCCC3)NNC(=O)Nc1ccc(Cl)c(C(F)(F)F)c1`, for which the growth was 6.38% (active).

Consider `COc1cc(/C=N/NC(=O)c2cn(C3CC3)c3c(OC)c(N4CC5CCCNC5C4)c(F)cc3c2=O)ccc1O` (stereo not given), for which the growth was -40.3% (active).

As for `CCn1c2ccc(/C=N/N(C)S(=O)(=O)CCN(C)C)cc2c2cc(/C=N/N(C)S(=O)(=O)CCN(C)C)ccc21`, the growth is 42.5%.

For the compound `CC(Nc1c(C#N)cnc2ccc(-c3cncc(-c4n[nH]c(=O)o4)c3)cc12)c1ccccc1` (stereo not given), the growth was 14.9%.

Consider `O=C(CN1CCN(c2cc(=O)[nH]c3ccc(F)cc23)CC1)Nc1ccc(Cl)cc1`, for which the growth was 87.6%.
